Hits are enriched below; roughly 3.3% of the tested compounds scored in any of these assays.
ROMK primary = human ROMK K+ channel modulation, primary screen. Tet-inducible ROMK, thallium flux fluorescence; actives lie on both sides. B-score at 10 µM. 130,000 compounds, 2% hits. AID 1918;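 active = signal ratio slope over the read window, or its plate-corrected B-score, at least 3 SD from the plate mean, either direction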;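 also: B-score of the F/F0 ratio slope over 7 to 12 s after thallium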
Target sequence (P48048 whole entry, looked up): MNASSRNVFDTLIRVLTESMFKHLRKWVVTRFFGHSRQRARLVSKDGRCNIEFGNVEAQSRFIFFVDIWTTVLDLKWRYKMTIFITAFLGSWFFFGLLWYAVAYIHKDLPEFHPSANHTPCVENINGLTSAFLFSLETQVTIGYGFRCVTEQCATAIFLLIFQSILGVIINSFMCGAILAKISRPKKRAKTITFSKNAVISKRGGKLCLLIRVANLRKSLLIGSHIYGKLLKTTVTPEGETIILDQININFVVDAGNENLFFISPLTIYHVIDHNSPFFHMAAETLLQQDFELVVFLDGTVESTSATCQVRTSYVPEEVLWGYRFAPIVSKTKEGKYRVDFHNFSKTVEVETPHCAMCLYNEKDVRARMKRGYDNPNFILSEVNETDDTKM
PERK inh = human PERK inhibition, primary cell-based screen; CHO PERK-DD fusion, SEAP luminescence translation reporter; inhibition, % at 5.6 µM; 220,000 compounds, 0.17% hits;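 active = inhibition above the mean inhibition of all tested compounds plus 3 SD, set separately per screening campaign, cut at about 2.9% in these data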;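 also: PERK kinase domain activated by AP20187 dimerizer at 100 nM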
WT yeast gro inh = growth inhibition of WT yeast, mitochondrial fusion screen; mitochondrial fusion phenotypic screen, WT strain; inhibition, % at 10 µM; 190,000 compounds, 2.1% hits; in the data active = inhibition above about 58%; tested in S. cerevisiae
Arbovirus anti = arbovirus infection inhibition. 200,000 compounds, 0.37% hits. inhibition, % at 10 µM. arbovirus infection cell-based antiviral screen. AID 1251; in the data active = inhibition above about 30%
Each line names hits and unclear results; the compound was inactive in the other large screens.

Cn1c(SCc2ccc(C#N)cc2Cl)nc2ccccc21	none (no result: ROMK primary)
Cc1ccc(/C=N/N2CCN(Cc3ccc(Cl)cc3)CC2)o1	none
COc1ccc(-c2cc3nc4c(c(N5CCC6(CC5)OCCO6)n3n2)CCC4)cc1	none
O=C(c1cccc([N+](=O)[O-])c1)N1CCN(c2cccc(Cl)c2)CC1	none
C(=N\Nc1nc(-c2ccccc2)cs1)/c1ccco1	Arbovirus anti 36 (no result: ROMK primary)
Cn1c(SCC2CCCO2)nnc1-c1cccc([N+](=O)[O-])c1 (centres undefined)	none (no result: ROMK primary)
COc1cccc(-c2nc(N3CCCCC3C)c3ccccc3n2)c1O (centres undefined)	WT yeast gro inh 63.5
CC(C)(CO)NCc1cccc(OCc2ccc(Cl)cc2)c1	none
CC1CCCCC1NC(=S)Nc1ccc(SC(F)F)cc1 (centres undefined)	WT yeast gro inh 69
CCCN1CCN(C(=S)Nc2ccc([N+](=O)[O-])cc2)CC1	none (no result: ROMK primary)
CSc1nc2ncc3c(n2n1)CC(C)(C)CC3=O	none
COc1ccc(-c2csc(NC(=O)C3COc4ccccc4O3)n2)cc1OC (centres undefined)	WT yeast gro inh 65 (no result: ROMK primary)
CCc1nn2cc(C(=O)c3cc(Cl)ccc3O)cnc2c1-c1ccc(F)cc1	WT yeast gro inh 81 (no result: ROMK primary)
CC(C)(C)NC(=O)NC(=O)COC(=O)Cc1coc2ccc3ccccc3c12	WT yeast gro inh 70
O=C1c2cnc3nc(SCc4ccccc4)nn3c2CC2c3ccccc3CCN12 (centres undefined)	WT yeast gro inh 80.5
Cc1c(C(=O)Nc2ccc(Oc3ccccc3)cc2)sc2nc3n(c(=O)c12)CCC3	WT yeast gro inh 61 (no result: ROMK primary)
Brc1ccc(-c2csc(N/N=C/c3ccco3)n2)cc1	none
CC(=O)c1c(C)[nH]c(C(=O)CSc2nnc(-c3ccc(Cl)cc3)n2CC2CCCO2)c1C (centres undefined)	WT yeast gro inh 70
CCOP(=O)(OCC)C(Nc1cccc(C(F)(F)F)c1)c1ccc(Br)cc1 (centres undefined)	WT yeast gro inh 80 (no result: ROMK primary)
Cn1cnnc1SCC(=O)Nc1ccc(OC(F)F)cc1	none
CCN1CCN(CC(=O)N/N=C/c2ccc(F)cc2F)CC1	none (no result: ROMK primary)
O=C(Nc1cc(S(=O)(=O)N2CCOCC2)ccc1Cl)C(=O)c1c(-c2ccccc2)cc2ccccn12	WT yeast gro inh 99
O=c1[nH]n2c(=O)c3c([nH]c2c1N=Nc1cccc(C(F)(F)F)c1)CCCC3	Arbovirus anti 37
CCN(CC(=O)Nc1c(C(=O)OC)[nH]c2ccc(Cl)cc12)c1ccc2c(c1)OCO2	WT yeast gro inh 68.2 (no result: ROMK primary)
Cc1cc(OCC(=O)Nc2ccncc2)cc(C)c1Br	WT yeast gro inh 74
COc1ccc(C2C=C(c3ccc(Cl)cc3)Nc3nc(NC(C)=O)nn32)cc1 (centres undefined)	none
Cc1ccc2[nH]c3c(N4CCN(Cc5ccccc5)CC4)ncnc3c2c1	none
OC(COCC(F)(F)C(F)(F)C(F)(F)C(F)F)Cn1c2ccc(Cl)cc2c2cc(Cl)ccc21 (centres undefined)	WT yeast gro inh 86 (no result: ROMK primary)
S=C(NCCSCc1ccc(Cl)cc1Cl)Nc1ccccc1	WT yeast gro inh 80 (no result: ROMK primary)
C/C(=N\NC(=S)NCc1ccccc1)c1ccc2ccccc2c1OC(F)F	WT yeast gro inh 68
O=C(O)/C=C/C(=O)N1CCN(C(c2ccccc2)c2ccccc2)CC1	none (no result: ROMK primary, WT yeast gro inh, Arbovirus anti)
O=C(NC1CCCCC1)C(=S)NCc1ccccc1	none
COc1ccc(CN(C)C(c2ccccc2)c2nnnn2-c2ccccc2C)c(OC)c1C (centres undefined)	WT yeast gro inh 74 (no result: ROMK primary)
CCC1=NN2C(=N)/C(=C\c3cccn3-c3ccc(C)cc3C)C(=O)N=C2S1	WT yeast gro inh 84, Arbovirus anti 39
O=C(Nc1ccccc1C(=O)N/N=C/c1ccncc1)c1ccccc1	WT yeast gro inh 77
CC(C)CCNC(=O)CN(CC1CCCO1)C(=O)CCC(=O)Nc1ccccn1 (centres undefined)	WT yeast gro inh 70 (no result: ROMK primary)
CC(=O)Cn1c(CN2CC(C)CC(C)C2)nc2c1c(=O)n(C)c(=O)n2C (centres undefined)	none (no result: ROMK primary)
C=CCN1C(=O)N/C(=C/c2ccc(N3CCOCC3)o2)C1=O	ROMK primary -3.8
O=C(CNS(=O)(=O)c1ccc(Cl)cc1)OCC(=O)N1CCCc2ccccc21	none (no result: ROMK primary)
O=C(NC1CCCCCC1)C(=S)NCc1ccccc1	WT yeast gro inh 73.4
CC1CC(C)(C)Nc2ccc(N=O)cc21 (centres undefined)	WT yeast gro inh 75
CCOC(=O)C1=C(C)N=C2SCCC(=O)N2C1c1ccc(OC)cc1 (centres undefined)	none
C=CCn1c(SCC(N)=O)nnc1-c1cnccn1	none (no result: WT yeast gro inh, Arbovirus anti)
COc1ccc(-c2nc(C)ncc2N=Nc2ccccc2)cc1	WT yeast gro inh 98 (no result: ROMK primary)
Cc1ccc(C2CC2C(=O)NNC(=S)Nc2cccc(C)c2)cc1 (centres undefined)	none
COc1ccccc1N1CCN(C(=O)c2ccoc2C)CC1	none
Cc1nn(-c2ccccc2)c2ncc(C(=O)c3cc(Cl)ccc3O)cc12	none (no result: ROMK primary)
COc1ccc(Br)cc1CN(C)CC(=O)Nc1cc(Cl)ccc1Cl	none (no result: ROMK primary)
Cc1cc(C)cc(NS(=O)(=O)c2cc(C(=O)NCc3ccccn3)ccc2Cl)c1	none

Bioassay records deposited in PubChem BioAssay by several laboratories.
